Results published in PubChem BioAssay AID1159580 (chemical genetic matrix, 2015).
Out of some 5,500 compounds screened, about 2,000 (36%) were called active. Not shown: some 18% with an inconclusive outcome. No stated cut-off is given here; in the data, active means normalized growth mostly below about 0.91 (no sharp cut-off); inconclusive means no clear call, values can overlap the other calls; inactive means mostly above about 0.92. The list shows a part of the results.

Experiment: chemical genetic growth profiling, strain panel (AID 1159580);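 further: tested at 20 µM; growth read once vehicle control cultures reached saturation at 30 °C; 1 = growth at the plate median or of vehicle wells; lower values mean less growth of the strain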
Conditions: growth OD

Measured: normalized growth

Cc1ccccc1N1C(=O)c2cc(S(N)(=O)=O)c(Cl)cc2NC1C (stereo not drawn)
inactive: S. cerevisiae deletion strains, locus YKL009W, strain mrt4, active compounds read low 1.01 | S. cerevisiae deletion strains, locus YKL068W, active compounds read low 0.982 | S. cerevisiae deletion strains, locus YKL085W, strain MDH1 (second series), active compounds read low 1.03 | S. cerevisiae deletion strains, locus YKL085W, strain MDH1, active compounds read low 1.03 | S. cerevisiae deletion strains, locus YKL160W, strain elf1, active compounds read low 0.969 | S. cerevisiae deletion strains, locus YKL190W, strain CNB1, active compounds read low 0.994 | S. cerevisiae deletion strains, locus YKR001C, strain vps1, active compounds read low 0.988 | S. cerevisiae deletion strains, locus YKR026C, strain gcn3, active compounds read low 0.94 | S. cerevisiae deletion strains, locus YKR091W, strain srl3, active compounds read low 0.984 | S. cerevisiae deletion strains, locus YLL001W, strain dnm1, active compounds read low 0.969 | S. cerevisiae deletion strains, locus YLL026W, active compounds read low 1 | S. cerevisiae deletion strains, locus YLL041C, strain sdh2, active compounds read low 0.988 | S. cerevisiae deletion strains, locus YLR027C, strain aat2, active compounds read low 0.987 | S. cerevisiae deletion strains, locus YLR039C, strain RIC1, active compounds read low 0.974 | S. cerevisiae deletion strains, locus YLR058C, strain SHM2, active compounds read low 0.987 | S. cerevisiae deletion strains, locus YLR102C, strain apc9, active compounds read low 0.989 | S. cerevisiae deletion strains, locus YLR113W, strain HOG1, active compounds read low 0.985 | S. cerevisiae deletion strains, locus YLR221C, strain rsa3, active compounds read low 0.986 | S. cerevisiae deletion strains, locus YLR258W, strain gsy2, active compounds read low 0.969 | S. cerevisiae deletion strains, locus YLR262C, strain YPT6 (second series), active compounds read low 0.96 | S. cerevisiae deletion strains, locus YLR262C, strain YPT6, active compounds read low 1.01 | S. cerevisiae deletion strains, locus YLR268W, strain sec22, active compounds read low 0.995 | S. cerevisiae deletion strains, locus YLR320W, strain mms22, active compounds read low 1.04 | S. cerevisiae deletion strains, locus YLR330W, strain CHS5, active compounds read low 0.99 | S. cerevisiae deletion strains, locus YLR342W, strain FKS1 (second series), active compounds read low 0.971 | S. cerevisiae deletion strains, locus YLR342W, strain FKS1, active compounds read low 0.983 | S. cerevisiae deletion strains, locus YLR357W, strain rsc2, active compounds read low 0.949 | S. cerevisiae deletion strains, locus YLR370C, strain arc18, active compounds read low 0.98 | S. cerevisiae deletion strains, locus YLR371W, strain rom2, active compounds read low 0.993 | S. cerevisiae deletion strains, locus YLR384C, strain iki3, active compounds read low 0.961 | S. cerevisiae deletion strains, locus YLR418C, strain cdc73, active compounds read low 0.98 | S. cerevisiae deletion strains, locus YML016C, strain PPZ1, active compounds read low 0.985 | S. cerevisiae deletion strains, locus YML032C, strain rad52, active compounds read low 0.994 | S. cerevisiae deletion strains, locus YML120C, strain ndi1, active compounds read low 1 | S. cerevisiae deletion strains, locus YML124C, strain tub3, active compounds read low 0.978 | S. cerevisiae deletion strains, locus YMR058W, strain fet3, active compounds read low 0.988 | S. cerevisiae deletion strains, locus YMR078C, strain ctf18, active compounds read low 0.984 | S. cerevisiae deletion strains, locus YMR125W, strain sto1, active compounds read low 0.921 | S. cerevisiae deletion strains, locus YMR129W, active compounds read low 0.997 | S. cerevisiae deletion strains, locus YMR205C, strain PFK2, active compounds read low 0.982 | S. cerevisiae deletion strains, locus YMR223W, strain ubp8, active compounds read low 0.993 | S. cerevisiae deletion strains, locus YMR231W, strain pep5, active compounds read low 0.974 | S. cerevisiae deletion strains, locus YMR263W, strain SAP30, active compounds read low 1.01 | S. cerevisiae deletion strains, locus YMR307W, strain GAS1, active compounds read low 0.888 | S. cerevisiae deletion strains, locus YNL067W, strain RPL9B, active compounds read low 1.01 | S. cerevisiae deletion strains, locus YNL071W, strain lat1, active compounds read low 1.01 | S. cerevisiae deletion strains, locus YNL128W, strain TEP1, active compounds read low 0.97 | S. cerevisiae deletion strains, locus YNL183C, strain NPR1, active compounds read low 0.93 | S. cerevisiae deletion strains, locus YNL209W, strain ssb2, active compounds read low 0.994 | S. cerevisiae deletion strains, locus YNL233W, strain BNI4, active compounds read low 1.01 | S. cerevisiae deletion strains, locus YNL248C, strain rpa49, active compounds read low 0.909 | S. cerevisiae deletion strains, locus YNL250W, strain rad50, active compounds read low 0.98 | S. cerevisiae deletion strains, locus YNL271C, strain bni1, active compounds read low 0.983 | S. cerevisiae deletion strains, locus YNL298W, strain CLA4, active compounds read low 0.996 | S. cerevisiae deletion strains, locus YNL307C, strain MCK1, active compounds read low 0.996 | S. cerevisiae deletion strains, locus YNL322C, strain KRE1 (second series), active compounds read low 0.98 | S. cerevisiae deletion strains, locus YNR049C, strain mso1, active compounds read low 0.992 | S. cerevisiae deletion strains, locus YNR052C, strain pop2, active compounds read low 0.995 | S. cerevisiae deletion strains, locus YOL006C, strain TOP1, active compounds read low 0.997 | S. cerevisiae deletion strains, locus YOL012C, strain htz1 0.785 | S. cerevisiae deletion strains, locus YOL147C, strain pex11, active compounds read low 0.987 | S. cerevisiae deletion strains, locus YOR001W, strain rrp6, active compounds read low 0.957 | S. cerevisiae deletion strains, locus YOR061W, strain CKA2, active compounds read low 0.993 | S. cerevisiae deletion strains, locus YOR069W, strain VPS5, active compounds read low 0.986 | S. cerevisiae deletion strains, locus YOR070C, strain gyp1, active compounds read low 0.999 | S. cerevisiae deletion strains, locus YOR080W, strain dia2, active compounds read low 0.961 | S. cerevisiae deletion strains, locus YOR083W, strain WHI5, active compounds read low 0.986 | S. cerevisiae deletion strains, locus YOR106W, strain vam3, active compounds read low 0.957 | S. cerevisiae deletion strains, locus YOR136W, strain idh2, active compounds read low 0.99 | S. cerevisiae deletion strains, locus YOR144C, strain elg1, active compounds read low 0.987 | S. cerevisiae deletion strains, locus YOR184W, strain ser1, active compounds read low 1.01 | S. cerevisiae deletion strains, locus YOR231W, strain MKK1, active compounds read low 0.974 | S. cerevisiae deletion strains, locus YOR265W, strain rbl2, active compounds read low 0.995 | S. cerevisiae deletion strains, locus YOR270C, strain vph1, active compounds read low 0.938 | S. cerevisiae deletion strains, locus YOR290C, strain snf2, active compounds read low 0.995 | S. cerevisiae deletion strains, locus YOR316C, strain cot1, active compounds read low 0.983 | S. cerevisiae deletion strains, locus YPL051W, strain arl3, active compounds read low 1.01 | S. cerevisiae deletion strains, locus YPL078C, strain atp4, active compounds read low 0.957 | S. cerevisiae deletion strains, locus YPL106C, strain sse1, active compounds read low 0.956 | S. cerevisiae deletion strains, locus YPL240C, strain hsp82, active compounds read low 0.986 | S. cerevisiae deletion strains, locus YPL241C, strain CIN2, active compounds read low 0.992 | S. cerevisiae deletion strains, locus YPL256C, strain CLN2, active compounds read low 0.954 | S. cerevisiae deletion strains, locus YPR119W, strain clb2, active compounds read low 0.987 | S. cerevisiae deletion strains, locus YPR141C, strain kar3, active compounds read low 0.975 | S. cerevisiae deletion strains, locus YPR163C, strain tif3, active compounds read low 0.981 | S. cerevisiae deletion strains, locus YPR167C, strain met16, active compounds read low 0.992 | S. cerevisiae deletion strains, strain wtn01, active compounds read low 0.991 | S. cerevisiae strains, strain wild type, active compounds read low 0.943
